An excerpt weighted towards active compounds, which were near 1.4% of everything screened.
APOBEC3A inh: APOBEC3A ssDNA deaminase inhibitors, primary screen, selectivity assay for APOBEC3G inhibitor project, biochemical, FAM/TAMRA oligo cleavage fluorescence. DNA dC->dU-editing enzyme APOBEC-3A (Homo sapiens), P31941. recombinant A3A, FAM/TAMRA ssDNA deamination fluorescence. inhibition, % at 20 µM. 330,000 compounds, 0.41% hits. AID 493011, 2011;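 active means at least 40% inhibition at 20 µM here, with at most 30% in a related deaminase screen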
GC-A act: GC-A stimulated cGMP production enhancers – HEK293 GC-A cells, cGMP TR-FRET, EC30 ANP, primary screen; Atrial natriuretic peptide receptor 1 (Homo sapiens), P16066; 0% at EC30 ANP, 100% saturating ANP; activation, % at 10 µM; 370,000 compounds, 0.14% hits; AID 1671463, 2021; in the data active means activation above about 40%
APOBEC3G inh: APOBEC3G DNA deaminase inhibitors, primary screen, biochemical, fluorescence, single-stranded DNA substrate, uHTS | DNA dC->dU-editing enzyme APOBEC-3G (Homo sapiens), Q9HC16 | recombinant A3G, ssDNA deamination FAM/TAMRA fluorescence | inhibition, % at 20 µM | 330,000 compounds, 0.28% hits;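 active means inhibition of at least 40% at 20 µM, with no more than 30% in the related APOBEC3A deaminase screen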
FAS TE block: FAS thioesterase domain inhibitors, primary screen, biochemical, fluorescence intensity, uHTS; recombinant FAS-TE, OMFH fluorogenic substrate, fluorescence endpoint; Fatty acid synthase (Homo sapiens), P49327; 360,000 compounds, 0.67% hits; inhibition, % at 15 µM; AID 602261, 2012;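 active means compounds whose normalised, plate-corrected inhibition of enzyme fluorescence in the single-dose primary screen is 50% or more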
GC-B act: human GC-B receptor activators, primary screen, HEK293 GC-B cells, cGMP TR-FRET, EC30 CNP; Atrial natriuretic peptide receptor 2 (Homo sapiens), P20594; 0% at EC30 CNP, 100% saturating CNP; activation, % at 10 µM; 370,000 compounds, 0.11% hits;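 active means activation at 10 µM reaching about 35% in either raw or pattern-adjusted values, limit read from the data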
Hits are given with their value; i = inactive; nt = no result shown.

SMILES	APOBEC3A inh	GC-A act	APOBEC3G inh	FAS TE block	GC-B act
C=CCOc1ccc(/C=C2/C(=O)ON=C2C)cc1OC	i	41	i	i	i
Cn1cccc1C(=O)N1CCN(S(=O)(=O)c2ccc(Cl)s2)CC1	nt	i	nt	nt	i
COc1ccc(N=Cc2nc(-c3ccco3)oc2O)cc1	i	i	i	i	i
COC(=O)CS(=O)(=O)c1nnc([C@H](Cc2ccccc2)NC(=O)OC(C)(C)C)o1	i	i	i	i	i
C/C=C\C(=O)Nc1cccc(C2=NOC3(C2)C[C@@H](C(N)=O)N(C(=O)COc2ccc(Cl)cc2)C3)c1 (stereo partly drawn)	i	i	i	i	i
C=CCn1c(SCC(=O)Nc2ccccc2-c2ccccc2)nnc1-c1ccccc1	nt	i	nt	nt	i
COC(=O)c1ccc2nc(-c3ccc(C)cc3)c(Cc3cccc(F)c3)n2c1	nt	i	nt	i	46
O=[N+]([O-])c1ccccc1S(=O)(=O)N1CCN(S(=O)(=O)c2ccc3c(c2)OCCO3)CC1	i	nt	i	53	nt
O=C(O)C1CCN(C(=O)c2ccccc2N2C(=O)[C@@H]3Cc4c([nH]c5ccccc45)C(c4cccc(Cl)c4)N3C2=O)CC1 (stereo partly drawn)	i	53	i	i	58
CC(C)C[C@@]12C(=O)N(c3cccc(F)c3)C(=O)N1[C@H](c1ccc(Cl)cc1)[C@@H]1C(=O)N(C3CCCCC3)C(=O)[C@@H]12	i	i	i	62.2	i
Cc1[nH]nc(-c2ccc(O)cc2O)c1-c1ccc(Cl)cc1	i	70	i	i	i
C[C@]12C(=O)N(c3ccccc3)C(=O)N1[C@@H]1c3ccccc3OC[C@@H]1[C@H]2c1ccccc1	i	i	i	i	i
CCOC(=O)N1CCN(C(=O)c2ccc(Cn3c(=S)[nH]c4cc5c(cc4c3=O)OCO5)cc2)CC1	i	i	i	i	i
O=[N+]([O-])c1cc(Cl)ccc1-c1nc(-c2ccncc2)no1	i	45.7	i	i	i
COc1ccc(Cn2c(=O)n(Cc3ccco3)c(=N)c3c4c(sc32)COC(C)(C)C4)cc1	i	56	i	i	56
CCN1C(=O)[C@H]2[C@@H](c3ccc(-c4cccc(Cl)c4)c(OC)c3)N[C@@](CC(C)C)(C(=O)OC)[C@H]2C1=O	i	i	i	i	i
Cc1cccc(CS(=O)(=O)c2nnc([C@H](Cc3ccccc3)NC(=O)OC(C)(C)C)o2)c1	i	nt	i	56.6	nt
CC(C)CCSc1nc(N2CCOCC2)c2c(c1C#N)CC(C)(C)OC2	i	i	i	i	43
COc1ccc(C(=O)Nn2c(SCc3ccc([N+](=O)[O-])cc3)nc3ccccc3c2=O)cc1	i	i	i	52	i
C=CCN1c2ccccc2[C@]23C[C@@H](C(=O)OC)N(C(=O)c4ccc(Br)cc4)C2=NC(C(=O)OC)=C(C(=O)OC)[C@H]13	i	i	i	i	i
CC(C)CCn1cnc2c(c1=O)c1nc3ccccc3nc1n2Cc1ccc2c(c1)OCO2	nt	i	nt	i	50
N#CCC[C@@H]1CC[C@]2(CCCN(C(=O)c3ccco3)C2)O1	nt	i	nt	nt	i
Cc1ccc(-c2csc(NC(=O)CN3C(=O)CCC3=O)n2)cc1	i	54.7	i	i	i
COC(=O)[C@]12C[C@H](CC(=O)N3CCN(C(=O)c4ccco4)CC3)C(=O)N(Cc3ccco3)C1=C[C@H](C(C)(C)C)O[C@@H]2C	nt	i	nt	nt	i
Cc1ccc(NC(=O)c2cc(=O)[nH]c3ccc(S(=O)(=O)N4CCOCC4)cc23)cc1	i	i	i	i	i
SMILES	APOBEC3A inh	GC-A act	APOBEC3G inh	FAS TE block	GC-B act
CCOc1cc(/C=C2\C(=O)ON=C2C)ccc1OCc1ccccc1	i	i	i	i	46
COc1ccc(-n2c(COc3ccccc3)nnc2SCC(=O)Nc2ccc(OCc3ccccc3)cc2)cc1	nt	i	nt	nt	i
N#Cc1cccc(-c2nnc(SCc3ccccc3C#N)o2)c1	i	i	i	i	38
Cc1ccc(-c2cc(C(F)F)nc(S(C)(=O)=O)n2)cc1	i	74	i	i	i
CCOC(=O)c1ccc(NC(=O)Cn2ncc(Cl)c(Cl)c2=O)cc1	i	60.7	i	i	i
Cc1nc2ccc([N+](=O)[O-])cc2c(=O)n1Cc1cccc(Br)c1	i	i	i	i	i
COc1ccc(COc2cc(-c3cccc(OC)c3)nc3ccc(NC(=O)c4ccc(OC)cc4)cc23)cc1	i	i	i	i	i
C=CCSc1nc2c(c(=O)[nH]c(=O)n2C)n1Cc1ccc(C)cc1	i	i	i	i	38
COCC(=O)N(c1ccc(C(C)(C)C)cc1)C(C(=O)NC(C)(C)C)c1cccnc1 (stereo not drawn)	nt	i	nt	nt	i
CCCN1C(=O)c2n[nH]c(C)c2C1c1ccc(Br)cc1 (stereo not drawn)	nt	i	nt	nt	i
COC(=O)c1ccc(Cn2cnc3c(sc4nc(N5CCOCC5)c5c(c43)CCCC5)c2=O)o1	i	41.0	i	i	48.6
CC1=C/C(=C\C=C(C#N)C#N)N(C)c2ccccc21	i	i	i	i	i
C[C@@]12C(=O)N(c3cccc(Cl)c3)C(=O)N1[C@H](c1ccc(Cl)cc1)[C@@H]1C(=O)N(C3CCCCC3)C(=O)[C@@H]12	i	i	i	58.6	i
COc1cccc(CNC(=S)OC2CCC23CCC(c2ccccc2)CC3)c1 (stereo not drawn)	nt	i	nt	nt	i
COc1ccc(-c2cnc3c(NC=O)cc(-c4cc(OC)c(OC)c(OC)c4)cn23)cc1OC	nt	i	nt	i	39
NC(=O)C1(Nc2ccc(-c3ccc(Br)cc3)cc2)CCCC1	nt	52	nt	i	i
COC(=O)c1ccc2nc(-c3ccccc3)c(Cc3ccc(C)cc3)n2c1	nt	i	nt	i	39
CCn1c(/C=C/c2ccccc2)nc2ccccc21	i	i	i	i	i
CCN(CC)C(=O)CC[C@H]1CC[C@]2(CCCN(Cc3ccc(OC)cc3)C2)O1	nt	i	nt	nt	i
CCCOc1ccc([N+](=O)[O-])cc1C1NC(=S)NC(c2ccccc2)=C1C(=O)OCC (stereo not drawn)	i	i	i	65.9	i
COc1cc(-c2cc(NC(C)=O)c3ncc(-c4ccc(C(C)=O)cc4)n3c2)cc(OC)c1OC	nt	46	nt	i	46
COc1ccc(C2NC(=O)c3sc4nc(C)c(C(C)=O)c(-c5ccc(Cl)cc5)c4c3N2)cc1 (stereo not drawn)	i	46	i	i	i
CC(=O)Nc1cc(-c2cccc(N)c2)cn2c(-c3ccc(C(C)=O)cc3)cnc12	nt	i	nt	i	35
NS(=O)(=O)c1cccc(NC(=O)CSc2nc3nc(-c4cccs4)cc(C(F)(F)F)c3c(=O)[nH]2)c1	i	i	i	i	i

Screening results deposited in PubChem by Sanford-Burnham Center for Chemical Genomics.
